# The entries come from a sample that favours hits as a whole.
# AmpC inh no detg: AmpC beta-lactamase inhibition without detergent; 0.52% of 330,000 active; AmpC nitrocefin hydrolysis, absorbance 480 nm, 0.0001% Triton; AID 485341; Potency, µM (titrated, usually from 57.1 µM), without a hit: top-dose activity change, negative = inhibition, hits mostly inhibitors;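 further: potency means the concentration at half of the fitted maximal effect; plate controls were no compound for no effect and no enzyme for full effect; nearly all actives have a fitted effect of over 20% in size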
# Target sequence (P00811 whole entry, looked up): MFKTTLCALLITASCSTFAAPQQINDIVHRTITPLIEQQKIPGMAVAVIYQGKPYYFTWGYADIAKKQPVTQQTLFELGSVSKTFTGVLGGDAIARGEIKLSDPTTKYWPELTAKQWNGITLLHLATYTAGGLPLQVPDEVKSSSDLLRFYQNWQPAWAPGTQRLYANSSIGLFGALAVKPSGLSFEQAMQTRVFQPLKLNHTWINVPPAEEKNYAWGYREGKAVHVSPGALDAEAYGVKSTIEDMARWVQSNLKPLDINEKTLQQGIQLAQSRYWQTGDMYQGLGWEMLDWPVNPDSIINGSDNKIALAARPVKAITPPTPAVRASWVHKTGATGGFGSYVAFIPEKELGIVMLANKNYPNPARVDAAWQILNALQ
#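 AmpC (5.3 nM in the dispensed reagent) in 20 mM phosphate pH 7.0 with 0.01% (detergent screen) or 0.0001% Triton X-100 was preincubated with compounds for 15 min at room temperature. Nitrocefin was then added from an 800 uM solution, and hydrolysis was followed at 480 nm.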
# Shiga inhibitor: blocks Shiga toxin action in Vero cells. Vero cells, Shiga toxin protein synthesis inhibition reporter. inhibition, % at 38.7 µM. 9.2% of 290,000 active; in the data active means inhibition mostly above about 28%, no sharp cut-off; inactive means mostly below about 43%; further: 0% is about no effect
# NS1 inh: blocks influenza NS1 protein function | Potency, µM (highest dose often 46.1 µM), for the others: at the top dose activity, positive = more growth | 0.4% of 270,000 active | AID 2326; calls by dose curve; further: potency means the concentration at half of the fitted maximal effect; actives are rising curves; nearly all actives have a fitted effect of over 50% in size
#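 OD600 was taken as the measure of yeast growth restored by compound in an NS1-expressing S. cerevisiae strain. Cells had been washed out of glucose medium and diluted 1:100 into galactose -URA medium, pH 6.0.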
# Cycloheximide cs: counter-screen hit for Shiga toxin inhibitors, cycloheximide. cell reporter, cycloheximide protein synthesis inhibition counterscreen. 12% of 300,000 active. max response, %. AID 2314; in the data active means max response mostly above about 13%, no sharp cut-off; inactive means mostly below about 14%; further: read at 38.3 µM for the half of the compounds with a filed dose; 0% is about no effect
# AmpC inh detg: AmpC beta-lactamase inhibition with detergent present; AmpC hydrolysis of nitrocefin, absorbance 480 nm, 0.01% Triton; P00811; Potency, µM (doses to about 114 µM), inactives show at the highest dose activity change, negative = inhibition, hits mostly inhibitors; 0.041% of 370,000 active;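 further: potency means the concentration at half of the fitted maximal effect; 0% = no-compound wells and -100% = no-enzyme wells; nearly all actives have a fitted effect of over 25% in size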
#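 20 mM phosphate pH 7.0 + 0.01% (detergent screen) or 0.0001% Triton X-100; 5.3 nM AmpC reagent; cpd preinc 15 min RT; nitrocefin (800 uM stock) to start; A480 q20 s × 4 min; Activity was normalised to no-enzyme and no-compound control wells.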
# Active calls of the source: *; ? = inconclusive; / = no result given; [ ] = dose if it differs, or a comment. Unless noted, the call rests on the fitted dose curve; in most records, active means well fitted curve in the direction sought with a large enough effect; inconclusive means small, poorly fitted or top-dose-only effect, or another doubt; inactive means no such curve, though single readings can be large; an effect the other way counts as inactive or inconclusive.
SMILES,AmpC inh no detg,Shiga inhibitor,NS1 inh,Cycloheximide cs,AmpC inh detg
CCOC(=O)C1CCN(C(=O)/C=C/c2ccc3c(c2)OCO3)CC1,-8%,77,-22%,29*,?
CCN(CC)C(=O)Cn1cc(C(=O)C(=O)Nc2ccc3c(c2)OCCO3)c2ccccc21,108%,103*,?,48*,-2%
CCOc1cc(/C=N/NC(=O)c2cccnc2)ccc1OCc1ccc(C(=O)OC)o1,-8%[2.29 µM],-4,10%,11,-4%
O=C(Cc1cccs1)N/N=C/C=C/c1ccccc1,-18%,59*,6%,25*,-5%
CC(=O)c1c(NCc2ccccc2)nc(=O)n(-c2ccccc2)c1C,-15%,54,-8%,24*,-9%
O=C(CCN1CCN(Cc2ccccc2)CC1)NNC(=O)Nc1cccc(C(F)(F)F)c1,67%,13,-6%,-3,-14%
CCOC(=O)C1(CCc2ccccc2)CCN(C(=O)C2=C(C)OCCO2)CC1,118%,42*,-2%,22*,-5%
c1ccc(-c2ccccc2-c2nc(-c3ccncc3)no2)cc1,60%,7,-132%,-1,-5%
COc1ccccc1N(C)S(=O)(=O)c1ccc(C(=O)Nc2ccncc2)cc1,-13%,/,/,/,?
N/C(=N\OC(=O)CCC1CCCC1)c1ccccn1,-14%,65*,-36%,52*,?
O=C(NCC1CCCO1)c1ccc(COc2ccc(Cl)cc2)cc1 (stereo not drawn),51%,20,/,3,-10%
O=C(CC1(O)C(=O)Nc2ccccc21)c1ccccc1O (stereo not drawn),-20%,-10,-5%,-3,?
COc1ccc(N2CCN(C(=S)NC(C)c3ccccc3)CC2)cc1 (stereo not drawn),8%,1,/,6,-3%
CCOc1ccccc1-c1nnc(CS(=O)(=O)c2ccccc2)o1,11%,-5,3%,6,-11%
O=C1/C(=C\c2ccc(O)c(O)c2)N=C2CCCCCN12,-25%,106*,-4%,17*,5%
COc1ccc(NC(=O)C/C(C)=N/NC(=O)C(=O)NC2CCCCC2)c(OC)c1,48%,13,/,-4,-2%
CNC(=O)C1CCC(Cn2c(=O)c3sccc3n(CC(=O)NCc3cccc(OC)c3)c2=O)CC1 (stereo not drawn),/,/,/,/,-7%
CC(C)(C)OC(=O)N1CCC(NC(=O)c2nc[nH]c2C(=O)NCC(=O)OCc2ccccc2)CC1,125%,7,-2%,-1,-6%
CCc1nc2ccc(C(=O)NCCc3ccc(OC)cc3OC)cc2nc1CC,/,/,/,/,-8%
CCSc1nsc(NC(=O)Nc2cccc(F)c2)n1,-37%,/,-134%,39*,?
CCOC(=O)N1CCN(C(=O)c2ccc3oc(CCCc4ccccc4)nc3c2)CC1,150%,81*,-42%,39*,5%
Cc1ccc2nc(-c3ccc(NC(=S)NC(=O)C(C)C)cc3)sc2c1,-28%,84*,-4%,53*,?
CCCC(=O)Nc1nc2c(ncn2[C@@H]2O[C@H]3COP(=O)(O)O[C@@H]3[C@@H]2OC(=O)CCC)c(=O)[nH]1,/,-6,/,-11,/
CCn1c(C)nc2cc(C(=O)NNS(=O)(=O)c3ccccc3F)ccc21,-16%,-13,17%,-5,-10%
CC(C)CC(=O)C1CCCN(C(=O)c2ccc3oc(Cc4ccccc4)nc3c2)C1 (stereo not drawn),-11%,-6,-34%,11,0%
SMILES,AmpC inh no detg,Shiga inhibitor,NS1 inh,Cycloheximide cs,AmpC inh detg
CN(C)CCCNc1c2c(nc3ccc(Cl)cc13)CCCC2,/,/,0%,/,/
CC(OC(=O)CC1CCCC1)C(=O)Nc1ccc(S(N)(=O)=O)cc1 (stereo not drawn),-15%,/,/,/,0%
c1c2c(cc3sc(N4CCOCC4)nc13)OCO2,-14%,56*,-58%,43*,?
Cc1ccc2nc(-c3ccc(NC(=O)Cc4ccccc4)cc3)sc2c1,/,/,/,/,12%
O=C(O)[C@@H]1[C@@H]2C[C@@H]3[C@@H](OC(=O)[C@@H]31)[C@H]2Br,/,/,0%,/,/
COc1ccc([N+](=O)[O-])cc1C(=O)Nc1ccc(Cc2ccncc2)cc1,-3%,30,-1%,13*,-3%
O=C(/C=N/O)Nc1ccc2sc3ccccc3c2c1,-35%,71*,-4%,54*,-5%
Cc1cccc(N2CCN(C(=O)C(Cc3ccccc3)n3cccc3)CC2)c1C (stereo not drawn),1µM*,-1,1%,-4,?
O=C(CCc1nnc(CCCc2ccccc2)o1)NCCc1ccccc1,58%,43*,-3%,22*,-1%
COc1c(/C=N/Nc2ccc(C(=O)O)cc2)c(CCN(C)C(C)=O)cc2c1OCO2,-12%,70*,7%,25*,-7%
O=C(c1ccc(Cl)cc1)N1CCc2ccccc21,-16%,46,-41%,33*,-1%
CS(=O)(=O)N1CCN(c2ccccc2NC(=O)c2cc3ccccc3o2)CC1,-9%,-8,2%,-5,?
CC(C)c1ccc(NC(=O)c2n[nH]c(=O)c3ccccc23)cc1,-5%,44*,/,45*,12%
C/C(=N\Nc1ccccn1)c1ccc2c(c1)OCO2,-37%,72*,-2%,44*,-6%
FC(F)Oc1ccc(NC(=S)N2CCc3ccccc32)cc1,-31%,78*,-2%,36*,2%
N/C(=N\OC(=O)/C=C/c1ccc(Br)cc1)c1ccccn1,-11%,68*,-8%,81*,0%
COc1ccc2nc(NC(=O)CCn3cccc3)sc2c1,-14%,13,-1%,16*,-2%
S=C(NCc1ccccc1)Nc1cccc(Cl)c1,-21%,25,-61%,12,-6%
O=C(NCc1ccccc1Cl)c1nnc(Cc2cccc(F)c2)o1,/,/,/,/,6%
CCCN(C(=O)c1ccco1)c1nnc(-c2ccccc2C)s1,6%,132*,-8%,94*,-12%
Fc1ccc(OCc2nc(-c3ccc(Br)o3)no2)c(F)c1,-31%,62*,-31%,18*,?
CC(=O)c1ccc(OCc2cc(C(=O)N(C)C(C)c3nccs3)no2)cc1 (stereo not drawn),6%,35*,-19%,30*,-7%
Cc1cccc(NC(=S)NNC(=O)c2csc(C(C)C)c2)c1,-8%,42*,-10%,42*,2%
CCCC(=O)Nc1ccc(S(=O)(=O)N2CCCC2)cc1,-23%,-21,0%,-5,-1%
CCOc1ccc(-c2ccc(NS(=O)(=O)c3ccc(C)cc3)cc2)nn1,/,/,/,/,26%
O=C1CC(c2ccccc2)Cc2[nH]c(=O)c(-c3nc(-c4ccc(Cl)c(Cl)c4)cs3)cc21 (stereo not drawn),/,/,/,/,5%
CCN(CC)C(=O)c1ccc2nc3ccccc3nc2c1,-5%,65*,-16%,30*,-5%
